MARV entry inh: blocks Marburg virus binding to or entry into cells; AID 540276; 1.8% of 300,000 active; Potency, µM (highest dose often 37.8 µM), without a hit: at the top dose activity change, negative = inhibition, actives largely listed as inhibitors; Marburg virus pseudotyped entry inhibition, cell reporter; calls by dose curve; tested in HEK293 cells; further: potency means the concentration at half of the fitted maximal effect; on the % scale 0 is the no-effect control and ±100 the full control effect
SARS PLP yeast: inhibitors of SARS-CoV papain-like protease in yeast; AID 485353; Potency, µM (highest dose often 32.9 µM), inactives show at the highest dose activity, positive = growth rescue, most hits filed as activators; S. cerevisiae expressing SARS-CoV PLpro, growth rescue; 0.19% of 330,000 active; calls by dose curve; further: potency means the concentration at half of the fitted maximal effect; 0% is about no effect; nearly all actives have a fitted effect of over 55% in size
HCV inhibitor: blocks hepatitis C virus; 3.4% of 340,000 active; Potency, µM (doses to about 41.8 µM), without a hit: at the top dose activity change, negative = inhibition, actives largely listed as inhibitors; Huh7.5.1 HCVcc-Cre infection, luciferase reporter, 44 h; active means well fitted inhibition curve with a large enough effect; inconclusive means small, poorly fitted or top-dose-only effect, or another doubt; inactive means no such curve, though single readings can be large or run the other way; further: potency means the concentration at half of the fitted maximal effect; on the % scale 0 is the no-effect control and ±100 the full control effect
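After 44 h co-culture of compound, cells and HCVcc-Cre (~0.5 moi), substrate is added for 15 min at room temperature and luciferase measured over 15 sec. Cells were seeded at 1,000/well and pre-cultured 4 h.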
HCMV antiviral: inhibitors of human cytomegalovirus. 4.5% of 410,000 active. AID 1259415. activity change, negative = inhibition, % at 57.5 µM. HFF cells, HCMV-luciferase reporter, 72 h; hits give low values; in the data active means activity change below about -60%; inconclusive means no clear call, values can overlap the other calls; inactive means above about -39%; further: on the % scale 0 is the no-effect control and ±100 the full control effect
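Screen run at 2 compound doses on HFFs infected with reporter HCMV, MOI 1 PFU/cell. Luciferase activity from cell lysates at 72 h post infection gave inhibition relative to buffer-only and Salinomycin wells.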
FMDV inh: antivirals against foot and mouth disease virus. Potency, µM (doses to about 57.9 µM), without a hit: top-dose activity change, negative = inhibition, hits mostly inhibitors. 1.2% of 410,000 active. FMDV antiviral cell-based qHTS; calls by dose curve; tested in HEK293T cells; further: read-out not given here; potency means the concentration at half of the fitted maximal effect; on the % scale 0 is the no-effect control and ±100 the full control effect; nearly all actives have a fitted effect of over 45% in size
LASV entry inh: Lassa virus entry inhibition; AID 540256; Lassa virus pseudotype entry inhibition, cell reporter; Potency, µM (series often up to 37.9 µM), for inactives: at the top dose activity change, negative = inhibition, actives largely listed as inhibitors; 1.2% of 300,000 active; calls by dose curve; tested in HEK293 cells; further: potency means the concentration at half of the fitted maximal effect; on the % scale 0 is the no-effect control and ±100 the full control effect; nearly all actives have a fitted effect of over 50% in size
An asterisk follows results filed as active; ? = inconclusive; . = no result shown; [ ] = remark or other dose. Rows were chosen to be rich in hits. Some 8% of all compounds tested hit in one or more screens of this group.

SMILES | MARV entry inh | SARS PLP yeast | HCV inhibitor | HCMV antiviral | FMDV inh | LASV entry inh
COc1ccc(-c2csc3ncnc(NCCCO)c23)cc1 | ? | 19% | ? | -68* | ? | 8%[46.1 µM]
COc1ccc(C(=O)Nc2cc(C)on2)c(OC)c1 | . | 8% | 5% | 112 | 52% | .
COc1ccc(OCCSc2nnc(C)n2-c2ccccc2)cc1 | ? | 6% | 1% | -13 | -16% | 9.2µM*
Cc1ccc(-c2nc(N3CCN(c4ccccc4Cl)CC3)c3ccccc3n2)cc1 | . | . | . | 43 | -18% | -4%[46.1 µM]
CCOCCc1nnc(NC(=O)CCC2CCCCC2)s1 | . | -6% | 4% | 14 | -11% | .
Clc1ccc(CSc2nnc(-c3ccncc3)o2)cc1 | 3% | -5% | ? | -70* | -23% | -1%
Cc1cc(C)c(S(=O)(=O)Nc2cccc(-c3cn4ccccc4n3)c2)c(C)c1 | . | . | . | -87* | 42% | ?
CC1(C(=O)Nc2ccc3[nH]ncc3c2)CCN1C(=O)C1(c2ccccc2)CC1 (stereo unspecified) | . | . | . | -98* | -16% | .
O=C(Nc1ccc([N+](=O)[O-])cc1)c1cncc(Br)c1 | . | -2% | -8% | -85* | 8% | .
Cn1cc(C(=O)c2ccc(Cl)cc2Cl)cc1C(=O)O | ? | 0% | 16% | -1 | -2% | 22%
O=C(Cn1nc(-c2ccccc2)c2ccccc2c1=O)Nc1ccccn1 | ? | 1% | 6% | -61* | 10% | ?
O=C(c1ccc(Br)cc1)c1cc([N+](=O)[O-])ccc1N1CCCCC1 | 0.73µM* | -11% | ? | -91* | -28% | ?
Cn1c(OCc2cccnc2)nc2c1c(=O)n(Cc1ccc(Br)cc1)c(=O)n2C | -22% | 3% | ? | -36 | ? | -14%
COc1ccc(C(=O)Nc2ccc3c(c2)CCCN3C(=O)c2cccs2)c(OC)c1 | . | -11% | -18% | ? | ? | ?
Cc1cc(NC(=O)CN(c2cccc(C)c2C)S(=O)(=O)c2ccccc2)ccc1Br | ? | . | . | -68* | ? | ?
Cn1c(NCC(O)CO)nc2c1c(=O)n(Cc1ccc(Cl)c(Cl)c1)c(=O)n2C (stereo unspecified) | ? | -9% | 1% | -31 | ? | 4%
O=C(O)/C=C/C(=O)Nc1ccc(NC(=O)c2ccccc2)c(Cl)c1 | ? | -6% | 8.9µM* | ? | -1% | ?
COc1ccc2c(c1)c(/C=N/Nc1nc3ccccc3[nH]1)c(C)n2C | ? | 0% | ? | -101* | ? | ?
CCC(=O)NNC(=O)c1cc(COc2cc(Cl)cc(Cl)c2)on1 | . | 0% | 12% | -21 | -16% | .
CNc1ccc(Br)cc(C(=O)/C=C/c2ccc(Cl)cc2Cl)c1=O | ? | -1% | ? | 23 | 10µM* | ?
CC1CN(CC(O)COc2ccc(C(C)C)cc2)CC(C)O1 (stereo unspecified) | 23% | -10% | ? | 28 | -18% | -5%
CC(C)C(=O)Nc1nc2c(c(=O)[nH]1)CCCC2 | 3%[46.1 µM] | 0% | 13% | -31 | -4% | -3%
CN(C)c1ccnc(Nc2ccc(O)cc2)c1C#N | -1%[46.1 µM] | -1% | 13% | 0 | 35% | 2%
COc1cccc(NC(=O)Nc2cnccn2)c1 | 23%[46.1 µM] | -1% | -11% | -69* | 69% | -8%
N#Cc1c(-c2ccccc2)cc(-c2ccccc2)nc1SCC(=O)Nc1ccc(Cl)cc1 | 9%[46.1 µM] | . | . | 6 | 14% | 6%[46.1 µM]
SMILES | MARV entry inh | SARS PLP yeast | HCV inhibitor | HCMV antiviral | FMDV inh | LASV entry inh
COc1cc(C(=O)NNC(=O)COc2cccc(F)c2)ccc1OCC(=O)N1CCOCC1 | . | -20% | -6% | -70* | -23% | .
Cc1ccc(NC(=O)Nc2cccc([N+](=O)[O-])c2)nc1 | -2%[46.1 µM] | 1% | -7% | 13 | 38% | 0%
COc1ccc(-c2c(C)nn3c(N4CCCCCC4)cc(C)nc23)cc1OC | ? | -2% | 11µM* | -61* | -43% | -12%[46.1 µM]
COc1ccc(Cl)cc1-c1cc2c(c(OC)c1)OCCN(Cc1cccn1-c1nccs1)C2 | . | . | . | . | 1% | .
C/C(=N/OC(=O)c1ccc(C)cc1)C(=O)c1ccc(Br)cc1 | . | -1% | 31% | 26 | 0% | .
CC(C)CNC(=O)Nc1ccc(F)c(Cl)c1 | -12%[46.1 µM] | -2% | 10% | 88 | 93% | -22%
COc1ccc(C)cc1NC(=O)CC1COc2ccccc2O1 (stereo unspecified) | ? | -1% | -8% | -61* | -16% | -9%
COc1cccc(CN(C)C(=O)CNC(=O)c2cccs2)c1OC | -24% | 1% | 2%[8.37 µM] | -8 | 12% | ?
CN(C)c1ccc(/C=N/NC(=O)CCc2c[nH]c3ccccc23)cc1 | ? | 1% | -11% | -1 | 10% | 2µM*
CCN(CC)S(=O)(=O)c1cc(NC(=O)CCCOc2ccc(C(C)=O)cc2)ccc1C | ? | -2% | 10µM* | 14 | 16µM* | ?
CCc1nn(CC(=O)NCCc2ccc(OC)c(OC)c2)c(=O)c2cc3occc3n12 | 12%[46.1 µM] | . | . | -5 | -10% | ?
CC1CN(S(=O)(=O)c2cccc(C(=O)NCc3ccccn3)c2)CC(C)O1 (stereo unspecified) | . | -3% | 3% | -24 | -5% | .
Cc1cc(C(=O)NCC2CCC3(CCN(Cc4ccc(F)cc4)CC3)O2)n(C)n1 (stereo unspecified) | . | . | . | . | -12% | .
Cc1ccc(C)c(N2CCN(CCCNC(=O)Cn3cc4c(n3)CCCCC4)CC2)c1 | -1% | -9% | 5.6µM* | -30 | ? | .
O=C(/C=C/c1ccc2c(c1)OCO2)Nc1nncs1 | . | 0% | 0% | 77 | 58% | .
CCCNC(=O)C1(C)CCCN(CCOc2ccccc2)C1 (stereo unspecified) | . | . | . | -7 | -13% | .
Cc1[nH]c2ccccc2c1C1=CCNCC1 | -4% | 2% | 11µM* | -26 | -2% | -6%
COc1ccc(-n2c(C)c([N+](=O)[O-])c3ccc(O)c(CN4CCCCC4)c32)cc1 | -1% | -4% | -12% | -73* | ? | 10%
O=c1oc2ccccc2cc1-c1csc(Cc2nc(-c3ccc(Br)cc3)cs2)n1 | -20% | -8% | ? | -99* | -16% | -28%
COc1ccc2nc(C)cc(N/N=C/c3ccccc3)c2c1 | ? | -2% | 10µM* | . | -4% | ?
COc1ccc(CCN2C(=O)c3ccccc3NC2c2cc(Cl)c(O)c(OC)c2)cc1 (stereo unspecified) | ? | -3% | -13% | -20 | -5% | 5.6µM*
Cn1c(=O)c2c(nc(Br)n2C/C=N/NC(N)=S)n(C)c1=O | ? | 27% | -16% | -84* | -8% | -2%
Cc1ccc(C(=O)N/N=C\c2ccncc2)s1 | 7%[46.1 µM] | -2% | -3% | 36 | 17% | 15%[46.1 µM]

Assay outcomes deposited in PubChem by National Center for Advancing Translational Sciences (NCATS).
